{
  "source": "PubChem BioAssay AID1626",
  "about": "(SRMLSC, 2009)",
  "note": "Hit rate of the full screen: of about 220,000 compounds, about 2,000 (0.91%) were called active. About 2% were inconclusive and are not listed. A selection follows. Potency and affinity values are given separately. Unmarked numbers belong to inactive results. No stated cut-off is given here; in the data, inconclusive means inhibition above about 80% without an active follow-up result; inactive means below that; test concentration not stated here.",
  "data": [
    {"test": "M. tuberculosis H37Rv growth inhibitors, H37Rv strain (AID 1626);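 further: bacteria incubated seven days before Alamar blue readout; 0% = bacteria only wells and 100% = bacteria with antibiotic wells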", "settings": "active compounds read high, concentration not given here", "units": {"inhibition": "%"}, "values": [
      {"smiles": "CCOCCCNC(=O)c1cc2c(=O)n3cccc(C)c3nc2n1C", "inhibition": 1.27},
      {"smiles": "c1ccc(-c2ncc3c(ccc4ccccc43)n2)cc1", "inhibition": 4.61},
      {"smiles": "CCOc1ncccc1C(=O)Nc1ccccc1C(=O)NCc1ccc2c(c1)OCO2", "inhibition": -0.12},
      {"smiles": "Cc1ccccc1Nc1nc(N)nc(CSc2nnc(C)n2C)n1", "inhibition": 3.87},
      {"smiles": "Cc1ccc(C2N=C(N)Nc3nc4ccccc4n32)cc1", "note": "(stereo not given)", "inhibition": -6.16},
      {"smiles": "CCOC(=O)C1=C(C)Nc2nc3ccccc3n2C1c1ccccc1", "note": "(stereo not given)", "inhibition": -9.7},
      {"smiles": "Cc1cccc(C2N=C(N)Nc3nc4ccccc4n32)c1", "note": "(stereo not given)", "inhibition": -9.29},
      {"smiles": "NC1=NC(c2ccccc2Cl)n2c(nc3ccccc32)N1", "note": "(stereo not given)", "inhibition": 7.21},
      {"smiles": "CCn1c2ccccc2c2cc(C3N=C(N)Nc4nc5ccccc5n43)ccc21", "note": "(stereo not given)", "inhibition": -6.84},
      {"smiles": "NC1=NC(c2ccc(Cl)cc2)n2c(nc3ccccc32)N1", "note": "(stereo not given)", "inhibition": 4.44},
      {"smiles": "O=C1C2C3CCC(C3NCc3ccccc3)C2C(=O)N1Cc1ccccc1", "note": "(stereo not given)", "inhibition": -0.18},
      {"smiles": "OC(CSc1ccc(F)cc1)CN1CCN(c2ccccc2)CC1", "note": "(stereo not given)", "inhibition": 2.78},
      {"smiles": "Cc1nc(-c2nc(-c3c(C(=O)NNC(=O)Nc4ccccc4)noc3C)cs2)cs1", "inhibition": 1.03},
      {"smiles": "Cc1nc(NC(=O)c2cc(-n3cnnc3)ccc2Cl)ccc1Br", "inhibition": 0.92},
      {"smiles": "O=C(NC12CC3CC(CC(C3)C1)C2)c1ccc(=O)oc1", "inhibition": -2.56},
      {"smiles": "O=C(NC12CC3CC(CC(C3)C1)C2)c1ccccc1", "inhibition": 2.5},
      {"smiles": "O=C(COC(=O)c1ccc(-c2ccc([N+](=O)[O-])cc2)o1)NC(=O)NC1CCCCC1", "inhibition": 31},
      {"smiles": "COc1ccc(CC(=O)OCC(=O)NC(=O)NC23CC4CC(CC(C4)C2)C3)cc1", "inhibition": 0.65},
      {"smiles": "CCN(Cc1cc2ccc(C)cc2[nH]c1=O)C(=O)c1cccnc1", "inhibition": 3.56},
      {"smiles": "COCCSc1nnc(NS(=O)(=O)c2ccc(C)cc2)s1", "inhibition": -4.12},
      {"smiles": "O=C(CSc1nnc(-c2ccco2)n1Cc1ccccc1)OC1CCCCC1", "inhibition": -11.8},
      {"smiles": "N/C(=N\\OC(=O)/C=C/c1ccccc1)c1ccc(Cl)cc1", "inhibition": 1.43},
      {"smiles": "COC(=O)c1cc(C#N)c(N2CCOCC2)nc1C", "inhibition": -9.18},
      {"smiles": "O=C(O)c1ccccc1-c1ccc(/C=C/c2cc(C(F)(F)F)[nH]c(=O)n2)o1", "inhibition": -2.38},
      {"smiles": "O=C(O)c1cc(Cl)ccc1-c1ccc(/C=C/c2cc(C(F)(F)F)[nH]c(=O)n2)o1", "inhibition": -1.69},
      {"smiles": "Cc1ccc(S(=O)(=O)Nc2cc(C(C(=O)OC(C)C)C(=O)C(F)(F)F)c(O)c3ccccc23)c(C)c1", "note": "(stereo not given)", "inhibition": -10.5},
      {"smiles": "CCc1nc(N)c(C#N)c(-c2ccc(OC)c(OC)c2)c1C", "inhibition": -2.13},
      {"smiles": "COc1ccc(CNC(=O)/C=C/c2ccc(OCCCF)cc2)cc1", "inhibition": 11.3},
      {"smiles": "O=C(/C=C/c1ccc(OCCCF)cc1)Nc1ccnc(-c2cccnc2)n1", "inhibition": -6.59},
      {"smiles": "CC(=O)Nc1ccc2nc(SCC(=O)N3CCOCC3)sc2c1", "inhibition": 5.08},
      {"smiles": "O=C(Nc1ccc2nc(SCc3ccc(Cl)cc3)sc2c1)c1ccccc1C(=O)N1CCOCC1", "inhibition": 4.76},
      {"smiles": "CCCn1c(=O)c(C(=O)NCc2ccc(OC)c(OC)c2)c(O)c2ccccc21", "inhibition": -0.33},
      {"smiles": "COc1ccc(-c2nc(NC(=O)c3nc4nccc(C)n4n3)sc2C)cc1", "inhibition": -7.46},
      {"smiles": "Cc1ccc(-c2nc(NC(=O)c3cc(C(C)(C)C)nn3C)sc2C)cc1Cl", "inhibition": 78.4},
      {"smiles": "C1CN(CC2CCN(c3nc4nonc4nc3N3CCSCC3)CC2)CCO1", "inhibition": -0.53},
      {"smiles": "CCCCc1ccc(NC(=O)CC(C)(C)C)cc1", "inhibition": 5.76},
      {"smiles": "CCCCc1ccc(NC(=O)N[C@@H](C)C(=O)O)cc1", "inhibition": 0.78},
      {"smiles": "CCCCc1ccc(NC(=O)OC)cc1", "inhibition": 58},
      {"smiles": "CCCCc1ccc(NC(=O)CC(C)=O)cc1", "inhibition": 77.5},
      {"smiles": "CCN(CC)C(=O)C1=C(C)Nc2ncnn2C1c1cccnc1", "note": "(stereo not given)", "inhibition": -0.97},
      {"smiles": "Cc1nn2c(-c3ccccc3)ccnc2c1-c1ccccc1", "inhibition": -0.56},
      {"smiles": "OCC1OC(n2nnc3ccccc32)C(O)C(O)C1O", "note": "(stereo not given)", "inhibition": -9.39},
      {"smiles": "Cc1cc(NC(=O)CCl)on1", "inhibition": 0.735},
      {"smiles": "Cc1cc(NC(=O)CCl)no1", "inhibition": 65},
      {"smiles": "CSc1nc(=O)n2cc(C)ccc2n1", "inhibition": 0.11},
      {"smiles": "CCOC(=O)C(NC(C)=O)(Nc1ccc(S(=O)(=O)Nc2cc(C)nc(C)n2)cc1)C(F)(F)F", "note": "(stereo not given)", "inhibition": -6.92},
      {"smiles": "O=C(Nc1ccccc1)c1ccc(CSc2ncccn2)cc1", "inhibition": 3.69},
      {"smiles": "Cc1ccc(NC(=O)c2ccc(CSc3ccccn3)cc2)cc1", "inhibition": 14.1},
      {"smiles": "CCOC(=O)C(=CNc1ccc(Oc2cncc(Cl)c2)nc1)C(=O)OCC", "inhibition": 2.61},
      {"smiles": "Cc1onc(-c2ccccc2Cl)c1C(=O)Nc1ccc(-n2nncc2-c2ccco2)cc1", "inhibition": 68},
      {"smiles": "O=C(Nc1ccc(-n2nncc2-c2ccco2)cc1)c1ccc(F)cc1", "inhibition": 0.33},
      {"smiles": "Cc1ccc(-c2nnn(CC(=O)N3CCCCC3)n2)o1", "inhibition": -0.84},
      {"smiles": "CC(OC(=O)C1=COCCO1)C(=O)Nc1ccccc1C#N", "note": "(stereo not given)", "inhibition": -7.04},
      {"smiles": "CCC(C)NC(=O)Nc1ccc(Br)cc1", "note": "(stereo not given)", "inhibition": 1.26},
      {"smiles": "CC(C)(C)NC(=O)Nc1ccc(Br)cc1", "inhibition": -1.24},
      {"smiles": "COc1ccc(C(=O)/C=C\\c2ccc(NC(=O)c3cccs3)cc2)cc1", "inhibition": -0.27},
      {"smiles": "COc1c(Cl)cc(Cl)cc1C(=O)Nc1ccc(NC(=O)c2cccs2)cc1", "inhibition": 56.1},
      {"smiles": "CC1SCC(=O)N(CC(=O)Nc2ccc3c(c2)OCCO3)C1=O", "note": "(stereo not given)", "inhibition": 2.44},
      {"smiles": "Cn1c(CNC(=O)c2ccc(F)cc2)nc2ccccc21", "inhibition": -0.81},
      {"smiles": "Nc1nc2ccccc2n1C(=O)c1ccco1", "inhibition": 2.98},
      {"smiles": "Cc1ccc(S(=O)(=O)/N=C(\\c2ccc(F)cc2)n2c(C)nc3ccccc32)cc1", "inhibition": 4.23},
      {"smiles": "Nc1nc2ccccc2n1C(=O)CCc1ccccc1", "inhibition": 0.09},
      {"smiles": "O=C(COc1ccc2ccccc2c1)N1c2ccccc2Sc2ccccc21", "inhibition": 2.2},
      {"smiles": "CN(Cc1ccccc1)S(=O)(=O)c1ccc(NS(C)(=O)=O)cc1", "inhibition": -4.2},
      {"smiles": "CC(=O)Nc1cc(Br)ccc1O", "inhibition": 3.76},
      {"smiles": "CN(Cc1ccccc1)C(=O)c1cc2ccccc2o1", "inhibition": 6.83},
      {"smiles": "CCOc1cc(C(=O)Nc2ccc(F)cc2)cc(Br)c1OC", "inhibition": 9.07},
      {"smiles": "CCN(CC)c1ccc(/C=N/OCC(=O)N2CCCc3ccccc32)cc1", "inhibition": 1.23},
      {"smiles": "CNc1c([N+](=O)[O-])cnn1-c1ccccc1Cl", "inhibition": 4.21},
      {"smiles": "Cc1ccccc1-c1cnn(-c2cccc([N+](=O)[O-])c2)c1N", "inhibition": 5.3},
      {"smiles": "O=C(CSc1nnc(NC(=O)Cc2ccccc2)s1)NCc1ccco1", "inhibition": -1.92},
      {"smiles": "O=C(O)c1sccc1S(=O)(=O)c1ccccc1", "inhibition": -0.34},
      {"smiles": "Cn1nccc1C(=O)Oc1ccc(/C=N/NC(=O)c2ccccc2O)cc1", "inhibition": -6.68},
      {"smiles": "Cc1nnc(Cl)c2nn(-c3ccccc3)c(C)c12", "inhibition": -0.17},
      {"smiles": "CC(C)(C)OC(=O)NCCCCCc1nnc(SCc2ccc(F)cc2)o1", "inhibition": 60.9},
      {"smiles": "Cc1cccc(CSc2nnc(CCNC(=O)OC(C)(C)C)o2)c1", "inhibition": 15},
      {"smiles": "CC(C)(C)OC(=O)NCCCCCc1nnc(SCc2cccc(F)c2)o1", "inhibition": 75},
      {"smiles": "Cc1ccc(CSc2nnc(CCNC(=O)OC(C)(C)C)o2)cc1", "inhibition": 7.99},
      {"smiles": "O=S(=O)(NC1CCCc2ccccc21)c1cnc[nH]1", "note": "(stereo not given)", "inhibition": 1.01},
      {"smiles": "O=C(COC(=O)c1cccs1)c1ccc2ccccc2c1", "inhibition": 7},
      {"smiles": "Nc1ccccc1C(=O)OCC(=O)c1ccc2c(c1)OCCO2", "inhibition": -1.04},
      {"smiles": "Nc1nc(N)c(N=Nc2ccc(SCC(=O)O)cc2)c(=O)[nH]1", "inhibition": -4.15},
      {"smiles": "CN(C)S(=O)(=O)N(CC(=O)NCCSCc1ccccc1)c1ccccc1", "inhibition": 22.6},
      {"smiles": "Cc1ccc(CN2CCN(Cc3ccncc3)CC2CCO)o1", "note": "(stereo not given)", "inhibition": -0.74},
      {"smiles": "CCN(CC)CCOC(=O)c1ccc([N+](=O)[O-])cc1", "inhibition": 1.65},
      {"smiles": "Cc1ccc(N2C(=O)C3C(c4ccccc4)(C2=O)C3(c2ccccc2)c2ccccc2)cc1", "note": "(stereo not given)", "inhibition": 7.89},
      {"smiles": "O=C1c2ccccc2C(=O)N1c1ccc(Cl)cc1", "inhibition": -5.9},
      {"smiles": "Cc1cccc(N2C(=O)c3cccc4c(N5CCCCC5)c([N+](=O)[O-])cc(c34)C2=O)c1C", "inhibition": 9.67},
      {"smiles": "CCc1ccccc1N1C(=O)c2cccc3c(N4CCOCC4)c([N+](=O)[O-])cc(c23)C1=O", "inhibition": 7.95},
      {"smiles": "COCCNS(=O)(=O)c1cc(-c2nn(C)c(=O)c3ccccc23)ccc1C", "inhibition": -0.86},
      {"smiles": "Cc1sc2nc(COC(=O)c3cccc(OC(F)F)c3)[nH]c(=O)c2c1C", "inhibition": 11.1},
      {"smiles": "Cc1ccc(NC(=O)COC(=O)c2ccc([N+](=O)[O-])s2)c(C)c1", "inhibition": 9.26},
      {"smiles": "COc1ccccc1NC(=O)C(=O)N/N=C/c1ccc([N+](=O)[O-])s1", "inhibition": 4.5},
      {"smiles": "Cc1cc([N+](=O)[O-])ccc1NC(=O)/C=C/c1cccs1", "inhibition": -0.49},
      {"smiles": "Cc1ccccc1NC(=O)/C=C/c1cccs1", "inhibition": -3.01},
      {"smiles": "CCNc1nc(NCC)nc(SCCOc2ccc(C)cc2)n1", "inhibition": 15.1},
      {"smiles": "COc1ccc(S(=O)(=O)NCC2CCCN(C(=O)c3ccco3)C2)cc1", "note": "(stereo not given)", "inhibition": -5.58},
      {"smiles": "Cc1cc(CNC(=O)CC2C(=O)NCCN2CC(c2ccccc2)c2ccccc2)on1", "note": "(stereo not given)", "inhibition": 1.54},
      {"smiles": "Cn1ncc2c(Nc3ccc(O)cc3)nc(Cl)nc21", "inhibition": -3.66},
      {"smiles": "Cn1ncc2c(Nc3ccccc3Cl)nc(Nc3ccccc3Cl)nc21", "inhibition": 29.2}
    ]}
  ]
}
